Screens from PubChem.
GLS inhibitor: qHTS for Inhibitors of Glutaminase (GLS); Glutaminase kidney isoform, mitochondrial (Homo sapiens), O94925; Potency, µM (titrated, usually from 45.5 µM), for inactives: at the top dose activity change, negative = inhibition, actives largely listed as inhibitors; 410,000 tested, 0.21% active; GLS enzymatic activity, qHTS titration; further: on the % scale 0 is the no-effect control and ±100 the full control effect
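Assay buffer: 45 mM KH2PO4 pH 8.2, 0.02% Tween-20. hKGA acts on L-glutamine (1 mM solution added); product glutamate is reported by an oxidase/peroxidase Amplex Red coupling, with fluorescence taken at baseline and 30 min.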
BAZ2B block: qHTS Assay for Inhibitors of BAZ2B; 360,000 tested, 4.4% active; AlphaScreen BAZ2B-H3K14Ac peptide displacement; Potency, µM (titrated, usually from 114 µM), inactives show at the top dose activity change, negative = inhibition, actives largely listed as inhibitors; Bromodomain adjacent to zinc finger domain protein 2B (Homo sapiens), Q9UIF8; further: on the % scale 0 is the no-effect control and ±100 the full control effect; nearly all actives have a fitted effect of over 60% in size
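BAZ2B (50 nM) with biotin-H3(5-23)K14Ac peptide (50 nM) in PBS pH 7.4, 0.01% Tween-20, preformed 30 min, then compound 30 min at room temperature; top concentration 110uM. AlphaScreen streptavidin donor/nickel chelate acceptor beads (10 ug/mL final), 20 min dark, signal read.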
G9a block: qHTS Assay for Inhibitors of Histone Lysine Methyltransferase G9a; G9a H3K9 monomethylation, AlphaScreen, 2 h; AID 504332, 2011; Histone-lysine N-methyltransferase EHMT2 (Homo sapiens), Q96KQ7; Potency, µM (top dose mostly 102 µM), for the others: at the top dose activity, negative = inhibition, actives largely listed as inhibitors; 350,000 tested, 8.8% active; further: on the % scale 0 is the no-effect control and ±100 the full control effect; nearly all actives have a fitted effect of over 75% in size
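Enzyme 20 nM + cpd, 15 min RT; add b-H3K9 pep 500 nM / SAM 20 uM; 2 h RT; anti-H3K9me1 Ab 0.5 ug/mL + SA donor / anti-rabbit acceptor beads 20 ug/mL each, 10 min; AlphaScreen read.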
JMJD2A Tudor inh: qHTS Assay for Inhibitors of JMJD2A-Tudor Domain. Potency, µM (top dose mostly 114 µM), for the others: top-dose activity change, negative = inhibition, usual class: inhibitors. 390,000 tested, 4.4% active. Lysine-specific demethylase 4A (Homo sapiens), O75164. AID 504339, 2011. AlphaScreen JMJD2A-Tudor / H3K4me3 peptide binding; further: on the % scale 0 is the no-effect control and ±100 the full control effect; nearly all actives have a fitted effect of over 50% in size
L3MBTL1 block: qHTS Assay for the Inhibitors of L3MBTL1. AID 485360, 2010. AlphaScreen L3MBTL1–H3K9me1 peptide binding. Lethal(3)malignant brain tumor-like protein 1 (Homo sapiens), Q9Y468. Potency, µM (titrated, usually from 57.1 µM), without a hit: top-dose activity, negative = inhibition, hits mostly inhibitors. 230,000 tested, 0.66% active; further: on the % scale 0 is the no-effect control and ±100 the full control effect; nearly all actives have a fitted effect of over 60% in size
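Read-out is AlphaScreen signal from streptavidin donor and nickel chelate acceptor beads (10 ug/mL final each) bridging L3MBTL1 (50 nM) and biotinylated K9-monomethylated H3(1-15) peptide (75 nM), after 30 min compound exposure at room temperature.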
HP1b binding inh: HTS for Inhibitors of HP1-beta Chromodomain Interactions with Methylated Histone Tails | Chromobox protein homolog 1 (Homo sapiens), P83916 | AlphaScreen HP1-beta / biotin-H3K9me3 peptide binding | Potency, µM (top dose mostly 114 µM), inactives show at the highest dose activity change, negative = inhibition, most hits filed as inhibitors | 390,000 tested, 0.56% active; further: nearly all actives have a fitted effect of over 70% in size
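Compound inhibition of the preformed complex between 50 nM HP1-beta and 50 nM biotinylated H3K9me3 peptide was read by AlphaScreen. Buffer was PBS pH 7.4 with 0.01% Tween-20. Incubations ran 30 min at room temperature, with 10 ug/mL donor/acceptor beads.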
* marks the source's active call; other numbers are inactive results; ? = inconclusive; · = not tested or not shown; [ ] = dose if it differs, or a comment. Most compounds without a hit are left out; they make up all but 10% or so of the library. The call rests on the fitted dose curve; in most records, active means well fitted curve in the direction sought with a large enough effect; inconclusive means small, poorly fitted or top-dose-only effect, or another doubt; inactive means no such curve, though single readings can be large; an effect the other way counts as inactive or inconclusive. Potency means the concentration at half of the fitted maximal effect.

SMILES | GLS inhibitor | BAZ2B block | G9a block | JMJD2A Tudor inh | L3MBTL1 block | HP1b binding inh
CC[n+]1c(/C=C2/C=C(C)CC(C)C2)sc2ccccc21 (stereo unspecified) | 7% | ? | 7.9µM* | 32µM* | · | -4%
O=C(C[n+]1cccc(CNC(=O)c2ccc(OC(F)F)cc2)c1)Nc1ccc(F)cc1 | 6% | 6% | -20%[59 µM] | -19% | 8% | 8%
CCCn1c2ccccc2c2cnn(CC(=O)NCc3cc(OC)ccc3OC)c(=O)c21 | -3% | -1% | 5%[59 µM] | -17% | · | 13%
Nc1nc(SCC(=O)Nc2ccc(F)cc2)[nH]c(=O)c1NC(=O)c1ccc(F)c(F)c1 | 6% | -21% | 79µM* | -3% | · | 18%
CC(=O)C1=C(O)C=C(c2ccco2)CC1c1ccco1 (stereo unspecified) | 22% | 56µM* | ? | -31% | -9% | 5%
Oc1ccc(N2CCN(C(=S)NCCc3ccccc3)CC2)cc1 | 12% | ? | 7.1µM* | ? | -13% | ?
CC(=O)Nc1ccc(NC(=O)c2cccc(-c3cc4ccccc4oc3=O)c2)cc1 | -1% | -9% | 1% | 4% | -29% | 27%
CCC(=O)N1CCc2cc(S(=O)(=O)NC(C(=O)NCCc3cccc(C)c3)C(C)C)ccc21 (stereo unspecified) | -3% | · | -3%[59 µM] | -3% | · | 32%
O=C(O)c1ccc(/C=N/O)cc1 | -1% | 3% | · | -3% | 11% | 9%
COc1ccc(-c2sc3cc4c(cc3c2-c2ccc(OCCN3CCOCC3)cc2)OCO4)cc1 | 4% | · | · | ? | -4% | 5%
CCc1ccc(S(=O)(=O)NCCc2csc3nc(-c4ccccc4)nn23)s1 | -8% | -5% | 1%[59 µM] | -8% | · | 36%
CCCCn1c(N)c(N(CCOC)C(=O)c2ccc(-c3ccc([N+](=O)[O-])cc3)o2)c(=O)[nH]c1=O | 8% | ? | 10%[12.7 µM] | -22% | · | -10%
CC1CCN(CCCOc2ccc(Br)cc2Cl)CC1 | 1% | 56µM* | 16µM* | 4µM* | -21% | ?
COc1ccccc1N=Nc1[nH]c2ccc(C)cc2c1O | -5% | 50µM* | 11µM* | ? | -10% | -1%
N#Cc1ccc(N2C(=O)[C@@H]3C(C(=O)c4cnccn4)=NN[C@@H]3C2=O)cc1 | 1% | 56µM* | · | 16µM* | 1% | 25%
CCc1cccc(NC(=O)C(c2ccccc2)N2Cc3ccccc3C2=O)c1 (stereo unspecified) | -3% | -19% | -7%[59 µM] | -24% | · | -7%
COc1ccc(C(=O)OCc2cc(=O)n3nc(C4CC4)sc3n2)cc1OC | 1% | 6% | 42%[59 µM] | -7% | · | -1%
O=C(NCCc1ccc(Cl)cc1)C1CCN(Cc2cc3ccccc3n2Cc2ccccc2)CC1 | 4% | -20% | 10%[59 µM] | -21% | · | 33%
COc1cccc(C2Nc3cc(Cl)c(S(N)(=O)=O)cc3S(=O)(=O)N2)c1 (stereo unspecified) | 8% | 1% | 1%[59 µM] | 50µM* | · | -16%
Cc1ccc(S(=O)(=O)Nc2cc(Br)cc3cccnc23)cc1 | · | · | · | 1% | · | 57%
N#Cc1c(N)nc(Sc2ccc(Cl)cc2)c(C#N)c1-c1ccccc1Cl | -10% | 1% | · | 0% | 12% | 26%
S=c1[nH]nc(-c2cc(-c3ccco3)[nH]n2)n1-c1ccccc1 | -1% | ? | -20%[0.501 µM] | 50µM* | 1% | -1%
COc1ccccc1N1CCN(S(=O)(=O)c2c(C)[nH]c(=O)[nH]c2=O)CC1 | 20% | 6% | -5% | 2% | · | 43%
O=C(C[C@H]1C[C@H](C(=O)N2CCCCC2)[C@@]2(CCc3ccccc3)c3[nH]c4ccc(Cl)cc4c3CCN2C1=O)NCCCn1ccnc1 | -5% | · | · | 35µM* | -26% | -23%
Brc1ccc(-c2cn3c(n2)SCC3)cc1 | 1% | ? | · | -15% | 15% | -1%
